Experimental data taken from PubChem BioAssay AID504329 (Southern Research Specialized Biocontainment Screening …, 2011).
The campaign covered roughly 340,000 compounds. About 1,000 (0.29%) were called active. Only a sample is shown. Entries with a potency or affinity are not part of this list. Values without a mark were called inactive. Cut-off read from the data, not from the text of the source: inconclusive = inhibition above about 27% without an active follow-up result; inactive = below that.

assay: NS1A inhibition, H1N1 influenza, cell based functional assay (AID 504329); details: percent inhibition, at 12.5 µM, stronger effect = higher value

Structure (SMILES) | inhibition
Cc1ccc(CNC(=O)COc2ccc(C)nc2[N+](=O)[O-])cc1 | -5.51%
CCCCC(=O)Nc1c2c(nn1-c1ccc(C)cc1)CS(=O)(=O)C2 | -7.59%
COC(=O)c1c(C)cc(C)c2c1CC(C)(C)C2=O | 5.46%
Cc1ccc(S(=O)(=O)N2CCOCC2)cc1C(=O)Nc1nc(-c2cccnc2)cs1 | -7.87%
Cc1ccc(S(=O)(=O)N2CCOCC2)cc1C(=O)Nc1nc(-c2ccccn2)cs1 | 7.65%
COc1ccc(C(=O)Nc2nc(-c3ccccn3)cs2)cc1S(=O)(=O)N1CCOCC1 | -8.69%
O=C(Nc1ccccc1)c1ccc(F)c(S(=O)(=O)N2CCOCC2)c1 | 5.59%
Cc1ccc(C(=O)Nc2ccccn2)cc1S(=O)(=O)N1CCOCC1 | -1.96%
O=C(Nc1nccs1)c1ccc(F)c(S(=O)(=O)N2CCOCC2)c1 | -4.84%
CCC(NC(=O)COc1cc2c(c3oc(=O)c(C)c(C)c13)CCC(C)(C)O2)C(=O)O (stereo not given) | -8.88%
CC(C)CCN1CC(=O)N2Cc3[nH]c4ccccc4c3C[C@H]2C1=O | 19.7%
Cc1c(CNC2CCCC(C)C2C)c(C(=O)O)c(C)n1Cc1ccccc1 (stereo not given) | -12.9%
CC(C)NC(=O)NC(=O)COC(=O)c1cc(S(=O)(=O)N2CCCCC2)ccc1N1CCOCC1 | -4.42%
Cc1ccc(S(=O)(=O)N2CCCC2C(=O)OCc2ccccc2)cc1 (stereo not given) | 1.42%
Oc1ccccc1C(Nc1nccs1)c1ccc2cccnc2c1O (stereo not given) | 21.5%
COc1ccc(C(Nc2cc(C)ccn2)c2ccc3ccc(C)nc3c2O)cc1 (stereo not given) | 7.32%
Cc1ccc2ccc(C(Nc3cccc(C(F)(F)F)c3)c3cccnc3)c(O)c2n1 (stereo not given) | 11.9%
Cc1cc(NC(c2ccc(Cl)cc2)c2ccc3cccnc3c2O)no1 (stereo not given) | -17.5%
COc1ccccc1NC(c1cccnc1)c1ccc2cccnc2c1O (stereo not given) | 17.3%
Cc1ccnc(NC(c2ccccc2)c2ccc3cccnc3c2O)c1 (stereo not given) | 7.45%
Cc1ccc2ccc(C(Nc3ccccn3)c3ccccc3)c(O)c2n1 (stereo not given) | 32.6%
Oc1c(C(Nc2cccc(C(F)(F)F)c2)c2cccnc2)ccc2cccnc12 (stereo not given) | -1.29%
CC(C)CNC(=O)COc1cccc(C(=O)NCc2ccccc2)c1 | -16.8%
O=C(CN1C(=O)c2cccc3cccc1c23)NCc1cccnc1 | -7.77%
Cc1cc(S(=O)(=O)Nc2ccc(N3CCOCC3)cc2)ccc1Br | 9.89%
